Laboratory results from PubChem BioAssay (NCATS).
Records with an inconclusive call do not appear. The source made the active and inactive calls. Unless noted, calls come from the whole dose curve; as a rule, active = well fitted curve in the direction sought with a large enough effect; inconclusive = small, poorly fitted or top-dose-only effect, or another doubt; inactive = no such curve, though single readings can be large; an effect the other way counts as inactive or inconclusive.

Columns and labels:
[1] = Cytometric Cell-Based qHTS for Inhibitors of the mTORC1 Signaling Pathway in MEF (Tsc2-/-, p53-/-) Cells (AID 2660);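 note: percent of cells above a phospho-rpS6 to PI ratio cutoff in each well; series mostly up to about 38 µM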
Summary of the method: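 Tsc2-/-, p53-/- MEFs (empty vector) exposed to compound 24 h at 37 C, fixed, stained with Alexa-488 anti-phospho-rpS6 Ser235/236 and propidium iodide. Acumen laser scanning; phospho-S6/PI ratio thresholded against 7.5 nM rapamycin, reported as % positive cells.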

[2] = High Content Imaging Cell-Based qHTS for Inhibitors of the mTORC1 Signaling Pathway in MEF (Tsc2-/-, p53-/-) Cells (AID 2666);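 note: percent of cells scored positive for phospho-rpS6 Ser235/236 immunostaining by imaging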
Summary of the method: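 Phospho-rpS6 (Ser235/236) immunofluorescence, normalized and scored as % positive cells using rapamycin and DMSO controls, was read in empty-vector Tsc2-/-, p53-/- MEFs after 24 h compound exposure at 37 C; propidium iodide counted cells.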

[3] = High Content Imaging Cell-Based qHTS for Inhibitors of the mTORC1 Signaling Pathway in MEF Cells (AID 2667);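 note: Tsc2-/- p53-/- MEFs stably re-expressing wild-type Tsc2 exposed 24 h; series mostly up to about 38 µM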
Summary of the method: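 WT MEFs (Tsc2-/-, p53-/- re-expressing Tsc2), in DMEM + 10% FBS, were treated with compound for 24 h at 37 C. Cells were then fixed and stained for phospho-rpS6 Ser235/236 with propidium iodide as cell count. Values are % positive cells, with thresholds set against rapamycin-treated cells.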

[4] = Cytometry Cell-Based qHTS for Inhibitors of the mTORC1 Signaling Pathway in MEF cells (AID 2668);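 note: Tsc2-/- p53-/- mouse embryonic fibroblasts stably re-expressing wild-type Tsc2; percent cells positive for phospho-rpS6 Ser235/236 relative to propidium iodide stain; series mostly up to about 38 µM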
Summary of the method: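 Phospho-rpS6 (Ser235/236) immunofluorescence over PI signal, scored as % positive cells using thresholds from 7.5 nM rapamycin and DMSO wells, after 24 h compound exposure of WT-Tsc2-rescued Tsc2-/-, p53-/- MEFs. PI cell count recorded for viability.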

[5] = Validation screen for small molecules that induce DNA re-replication in MCF 10A normal breast cells (AID 463097); note: nearly all actives have a fitted effect of over 60% in size
Summary of the method: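 Read-out is Hoechst total nuclear intensity by fluorescence scanning imager, flagging increased high-DNA-content nuclei. Compounds were incubated with MCF 10A cells for 48 hr (37 C, 5% CO2) before 40 min staining.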

[6] = biological target: Ubiquitin carboxyl-terminal hydrolase 2 (Homo sapiens) (UniProt O75604); test: qHTS Validation Assay for Inhibitors of Ubiquitin-specific Protease USP2a Using CHOP2 as the Reporter (AID 463106)
Sequence of Ubiquitin carboxyl-terminal hydrolase 2 (Homo sapiens) (O75604 whole entry, looked up): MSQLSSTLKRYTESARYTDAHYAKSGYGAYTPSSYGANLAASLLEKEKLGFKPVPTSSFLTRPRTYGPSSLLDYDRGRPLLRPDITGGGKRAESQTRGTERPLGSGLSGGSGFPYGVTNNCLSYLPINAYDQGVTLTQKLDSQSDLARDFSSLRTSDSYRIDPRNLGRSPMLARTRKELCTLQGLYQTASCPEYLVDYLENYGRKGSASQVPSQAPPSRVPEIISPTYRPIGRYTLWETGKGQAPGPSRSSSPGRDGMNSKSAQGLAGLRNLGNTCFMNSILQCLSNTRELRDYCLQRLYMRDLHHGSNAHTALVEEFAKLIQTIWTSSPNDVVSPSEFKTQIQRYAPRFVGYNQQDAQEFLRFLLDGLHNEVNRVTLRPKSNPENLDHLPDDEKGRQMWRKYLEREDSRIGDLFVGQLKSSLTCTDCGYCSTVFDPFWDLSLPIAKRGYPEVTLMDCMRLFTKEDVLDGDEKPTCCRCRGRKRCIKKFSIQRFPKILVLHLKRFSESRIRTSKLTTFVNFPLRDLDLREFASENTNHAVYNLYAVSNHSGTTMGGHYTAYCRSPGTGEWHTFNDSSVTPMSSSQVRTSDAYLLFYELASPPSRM
Summary of the method: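 USP2 core (10 nM final) was preincubated with compound 30 min at RT in pH 8.0 Tris/CaCl2/beta-ME/CHAPS buffer. Ub-CHOP2 and reporter substrate (25 nM final each) were then added, with fluorescence (Ex 485/Em 531) read after 60 min. Data were normalized to NEM full inhibition and fitted to concentration-response curves.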

[7] = biological target: DNA polymerase III PolC-type (Bacillus subtilis (strain 168)) (UniProt P13267); test: qHTS Validation Assay for the Inhibitors of DNA Replication in Gram-Positive Bacteria (AID 485295);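 note: reconstituted holoenzyme with PolC plus beta clamp SSB and primase; PicoGreen fluorescence of double-stranded DNA made on primed circular M13 template; series mostly up to about 57 µM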
Sequence of DNA polymerase III PolC-type (Bacillus subtilis (strain 168)) (P13267 whole entry, looked up): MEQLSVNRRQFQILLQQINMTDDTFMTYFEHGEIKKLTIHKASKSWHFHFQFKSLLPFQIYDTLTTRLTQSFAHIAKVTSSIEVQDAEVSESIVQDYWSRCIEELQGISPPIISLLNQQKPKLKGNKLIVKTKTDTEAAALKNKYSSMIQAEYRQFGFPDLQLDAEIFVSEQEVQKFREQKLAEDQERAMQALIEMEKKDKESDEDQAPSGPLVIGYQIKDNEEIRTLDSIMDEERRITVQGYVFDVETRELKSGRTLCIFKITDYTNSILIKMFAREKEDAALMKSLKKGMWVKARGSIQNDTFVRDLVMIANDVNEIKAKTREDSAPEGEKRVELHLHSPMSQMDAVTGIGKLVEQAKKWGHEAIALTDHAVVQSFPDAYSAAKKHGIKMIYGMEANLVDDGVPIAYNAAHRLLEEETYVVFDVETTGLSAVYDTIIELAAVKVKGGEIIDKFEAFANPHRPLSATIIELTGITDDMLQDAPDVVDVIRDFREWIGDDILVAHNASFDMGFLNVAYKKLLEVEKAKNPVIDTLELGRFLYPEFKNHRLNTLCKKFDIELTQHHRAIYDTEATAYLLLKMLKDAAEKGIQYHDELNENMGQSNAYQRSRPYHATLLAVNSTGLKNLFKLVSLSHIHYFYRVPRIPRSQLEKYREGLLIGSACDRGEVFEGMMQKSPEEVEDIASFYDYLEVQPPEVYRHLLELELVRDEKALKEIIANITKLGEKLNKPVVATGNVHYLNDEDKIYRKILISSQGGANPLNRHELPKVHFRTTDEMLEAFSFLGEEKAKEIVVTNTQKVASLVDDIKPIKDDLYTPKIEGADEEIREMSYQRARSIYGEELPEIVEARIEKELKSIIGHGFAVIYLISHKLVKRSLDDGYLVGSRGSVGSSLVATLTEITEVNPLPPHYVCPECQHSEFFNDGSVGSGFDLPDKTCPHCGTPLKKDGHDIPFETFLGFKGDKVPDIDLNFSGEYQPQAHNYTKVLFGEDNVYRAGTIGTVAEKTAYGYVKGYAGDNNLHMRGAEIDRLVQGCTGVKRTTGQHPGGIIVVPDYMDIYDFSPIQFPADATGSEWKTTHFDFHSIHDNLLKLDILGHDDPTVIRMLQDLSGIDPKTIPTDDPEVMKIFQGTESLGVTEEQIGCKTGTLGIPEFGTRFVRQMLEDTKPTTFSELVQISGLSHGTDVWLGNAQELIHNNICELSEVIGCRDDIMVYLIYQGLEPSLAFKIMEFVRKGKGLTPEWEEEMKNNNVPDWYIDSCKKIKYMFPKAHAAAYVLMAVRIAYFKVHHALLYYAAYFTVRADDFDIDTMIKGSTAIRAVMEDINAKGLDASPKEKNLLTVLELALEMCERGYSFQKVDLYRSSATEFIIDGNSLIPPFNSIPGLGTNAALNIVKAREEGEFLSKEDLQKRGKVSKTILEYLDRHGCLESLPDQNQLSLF
Summary of the method: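 Double-stranded DNA product detected by PicoGreen fluorescence after EDTA quench. Compound incubated with B. subtilis holoenzyme (PolC, beta subunit, SSB, primase) before substrate addition; primed replication of M13Gori with dNTPs and NTPs at room temperature; DMSO defines 0% inhibition.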

[8] = qHTS Validation Assay to Find Inhibitors of Chronic Active B-Cell Receptor Signaling (AID 485345; active = well fitted curve in the direction sought with a large enough effect in the main read-out, with a control signal flat, not every such curve was filed as active)
Summary of the method: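 TMD8 ABC-DLBCL cells stably carrying doxycycline-inducible IkappaBalpha–green luciferase fusion plus unfused red luciferase; compounds 46 uM to 3 nM, 4 h at 37C with doxycycline. Corrected green/red luminescence ratio normalized to 10 uM MG-132 and basal cell wells; curves fitted.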

[9] = biological target: ATP-dependent 6-phosphofructokinase (Trypanosoma brucei brucei) (UniProt O15648); test: qHTS Validation Assay to Find Inhibitors of T. brucei phosphofructokinase (AID 485368)
Summary of the method: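 Activity was read as ADP production by luminescence (ADP-Glo) after 45 min at room temperature. The enzyme was 1.25nM PFK in 0.1M TEA pH 8.0 with 0.5 mM F6P, 0.1mM ATP and 5 mM MgCl2. Compounds were titrated up to 57 uM and % activity normalized to no-enzyme and full-enzyme controls.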

[10] = Quantitative high throughput screen for delayed death inhibitors of the malarial parasite plastid, 96 hour incubation (AID 488745); note: nearly all actives have a fitted effect of over 70% in size; note: potency is the fitted concentration of half-maximal effect
Summary of the method: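 P. falciparum carrying an integrated firefly luciferase reporter, grown in erythrocytes (2% hematocrit, 0.1% parasitemia final) in RPMI 1640/0.5% Albumax, was exposed to compound for 96 h (two generations) at 37 C, 5% CO2. Luminescence decrease indicated growth inhibition.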

[11] = biological target: Thioredoxin reductase 1, cytoplasmic (Rattus norvegicus) (UniProt O89049); test: qHTS Assay for Substrates of Mammalian Selenoprotein Thioredoxin Reductase 1 (TrxR1) (AID 488772);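 note: NADPH fluorescence in the first read after selenite addition and not the 8 min delta; series mostly up to about 57 µM; a drop in NADPH fluorescence below the no-compound background marks a TrxR1 substrate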
Sequence of Thioredoxin reductase 1, cytoplasmic (Rattus norvegicus) (O89049 whole entry, looked up): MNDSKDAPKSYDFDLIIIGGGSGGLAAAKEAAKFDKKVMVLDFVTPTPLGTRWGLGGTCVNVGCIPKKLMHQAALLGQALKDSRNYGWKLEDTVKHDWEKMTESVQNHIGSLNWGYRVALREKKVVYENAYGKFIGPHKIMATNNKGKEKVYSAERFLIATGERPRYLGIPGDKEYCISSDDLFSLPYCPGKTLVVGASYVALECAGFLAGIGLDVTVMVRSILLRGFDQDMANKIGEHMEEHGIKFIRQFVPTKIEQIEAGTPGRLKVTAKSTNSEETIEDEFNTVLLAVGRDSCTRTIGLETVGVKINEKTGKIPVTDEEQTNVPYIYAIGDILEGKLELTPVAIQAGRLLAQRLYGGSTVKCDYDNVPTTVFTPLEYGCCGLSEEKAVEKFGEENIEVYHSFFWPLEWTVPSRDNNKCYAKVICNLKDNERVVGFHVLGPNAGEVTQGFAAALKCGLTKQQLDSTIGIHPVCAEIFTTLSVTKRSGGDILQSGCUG
Summary of the method: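 Quantitative HTS in Tris-HCl buffer at pH 7.5 with EDTA and Tween-20, using rat TrxR1, 400 uM NADPH and 400 uM selenite (final). A fall in initial NADPH fluorescence relative to background marked substrate behaviour.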

[12] = biological target: M-phase phosphoprotein 8 (Homo sapiens) (UniProt Q99549); test: qHTS Validation Assay for Inhibitors for MPP8 Chromodomain Interactions with Methylated Histone Tails (AID 488949);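 note: AlphaScreen signal from MPP8 chromodomain bound to biotinylated H3K9me3 peptide; top concentration of the series differs between compounds; nearly all actives have a fitted effect of over 55% in size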
Sequence of M-phase phosphoprotein 8 (Homo sapiens) (Q99549 whole entry, looked up): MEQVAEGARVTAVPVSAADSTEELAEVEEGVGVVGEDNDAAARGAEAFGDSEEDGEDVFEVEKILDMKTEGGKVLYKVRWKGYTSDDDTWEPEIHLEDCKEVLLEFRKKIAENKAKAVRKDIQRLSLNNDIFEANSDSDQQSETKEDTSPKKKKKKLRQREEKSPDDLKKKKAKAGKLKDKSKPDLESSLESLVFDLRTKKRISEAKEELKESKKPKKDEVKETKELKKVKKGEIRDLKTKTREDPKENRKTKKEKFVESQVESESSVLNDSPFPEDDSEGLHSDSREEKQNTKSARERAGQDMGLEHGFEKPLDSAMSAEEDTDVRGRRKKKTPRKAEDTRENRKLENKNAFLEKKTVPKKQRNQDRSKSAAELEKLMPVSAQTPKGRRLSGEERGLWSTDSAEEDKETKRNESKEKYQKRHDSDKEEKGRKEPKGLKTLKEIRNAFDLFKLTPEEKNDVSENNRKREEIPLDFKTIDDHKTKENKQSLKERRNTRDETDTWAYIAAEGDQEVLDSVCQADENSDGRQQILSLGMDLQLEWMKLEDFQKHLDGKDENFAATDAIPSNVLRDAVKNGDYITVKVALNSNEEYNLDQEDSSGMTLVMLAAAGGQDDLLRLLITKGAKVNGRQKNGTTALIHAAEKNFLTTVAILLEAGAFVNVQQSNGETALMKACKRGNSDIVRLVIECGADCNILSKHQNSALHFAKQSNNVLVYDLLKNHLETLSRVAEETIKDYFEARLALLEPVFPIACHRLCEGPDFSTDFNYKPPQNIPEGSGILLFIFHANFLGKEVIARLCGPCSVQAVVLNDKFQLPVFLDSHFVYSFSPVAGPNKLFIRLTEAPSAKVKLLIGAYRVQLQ
Summary of the method: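 AlphaScreen proximity signal from streptavidin donor and Ni-chelate acceptor beads (10 ug/mL each) reported binding of MPP8 to trimethyl-K9 H3(1-18) peptide, both at 50 nM. The complex formed 30 min before a 30 min compound exposure at room temperature, in PBS pH 7.4.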

[13] = biological target: Chromobox protein homolog 1 (Homo sapiens) (UniProt P83916); test: qHTS Validation Assay for Inhibitors of HP1-beta Chromodomain Interactions with Methylated Histone Tails (AID 488953);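 note: loss of AlphaScreen luminescence from HP1-beta binding biotinylated H3K9me3 peptide; series mostly up to about 110 µM; nearly all actives have a fitted effect of over 50% in size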
Sequence of Chromobox protein homolog 1 (Homo sapiens) (P83916 whole entry, looked up): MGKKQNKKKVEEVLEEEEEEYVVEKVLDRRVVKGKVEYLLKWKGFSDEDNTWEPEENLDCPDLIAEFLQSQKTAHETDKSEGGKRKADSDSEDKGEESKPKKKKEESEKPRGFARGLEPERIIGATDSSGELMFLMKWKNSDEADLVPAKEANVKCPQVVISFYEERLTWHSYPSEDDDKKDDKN
Summary of the method: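 HP1-beta (50 nM) was preincubated 30 min at room temperature with biotinylated H3(1-18)K9me3 peptide (50 nM) in PBS pH 7.4, 0.01% Tween-20, then with compounds 30 min. AlphaScreen signal was read after streptavidin donor/nickel chelate acceptor beads (10 ug/mL final).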

[14] = biological target: Methanococcus maripaludis chaperonin (MmCpn) (UniProt Q6LX38); test: High-Throughput Screening for Modulators of Cytosolic Chaperonin Activity: MmCpn Primary Screen (AID 488978);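 note: 50 nM MmCpn enzyme hydrolysing 30 µM ATP at 37 °C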
Sequence of Methanococcus maripaludis chaperonin (MmCpn) (Q6LX38 1-543): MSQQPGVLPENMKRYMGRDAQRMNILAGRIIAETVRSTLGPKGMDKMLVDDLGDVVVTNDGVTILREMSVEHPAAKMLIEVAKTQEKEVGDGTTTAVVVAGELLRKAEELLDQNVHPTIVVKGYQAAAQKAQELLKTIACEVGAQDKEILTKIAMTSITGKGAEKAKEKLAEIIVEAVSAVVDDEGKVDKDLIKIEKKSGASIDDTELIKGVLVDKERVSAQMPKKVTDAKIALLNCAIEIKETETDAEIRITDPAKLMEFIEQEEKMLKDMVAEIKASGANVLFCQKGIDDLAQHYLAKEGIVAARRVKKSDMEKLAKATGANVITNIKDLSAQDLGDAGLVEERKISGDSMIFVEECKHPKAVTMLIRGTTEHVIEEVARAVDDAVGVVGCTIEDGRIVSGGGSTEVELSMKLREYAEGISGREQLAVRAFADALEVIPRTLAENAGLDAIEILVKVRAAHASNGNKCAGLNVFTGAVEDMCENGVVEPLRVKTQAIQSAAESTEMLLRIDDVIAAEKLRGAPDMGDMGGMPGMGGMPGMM
Summary of the method: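 ATPase activity of 50 nM MmCpn was assayed with 30 uM ATP, 10 minutes at 37C, after a 5 min compound preincubation at room temperature. ADP production was read as HTRF emission at 590 and 665 nm.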

[15] = biological target: Beta-2 adrenergic receptor (Homo sapiens) (UniProt P07550); test: qHTS validation assay of beta-arrestin-biased ligands of beta2-adrenergic receptor (AID 485366)
Summary of the method: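 Tango cells expressing recombinant beta2-AR and beta-arrestin with tTA-driven luciferase, in DMEM with 1% FBS. Compounds were titrated up to 46 microM for 18 hr at 37 degrees C. Luminescence was read 15 min after substrate; curves were fitted and class-assigned.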

[16] = biological target: Thioredoxin reductase 1, cytoplasmic (Rattus norvegicus) (UniProt O89049); test: qHTS Assay for Inhibitors of Mammalian Selenoprotein Thioredoxin Reductase 1 (TrxR1) (AID 488773); conditions: Potency: inhibition;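 note: drop in NADPH fluorescence over an 8 min run after selenite addition; series mostly up to about 57 µM; nearly all actives have a fitted effect of over 40% in size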
Summary of the method: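 Steps: enzyme (90 nM) plus NADPH (400 uM final), 5 min at ~22 deg C; compound added, 15 min; selenite (400 uM final) added; fluorescence followed for 8 min. Concentration-response curves derived from the normalized delta values.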

[17] = biological target: Flap endonuclease 1 (Homo sapiens) (UniProt P39748); test: qHTS Validation Assay for the Inhibitors of Human Flap endonuclease 1 (FEN1) (AID 488816)
Sequence of Flap endonuclease 1 (Homo sapiens) (P39748 whole entry, looked up): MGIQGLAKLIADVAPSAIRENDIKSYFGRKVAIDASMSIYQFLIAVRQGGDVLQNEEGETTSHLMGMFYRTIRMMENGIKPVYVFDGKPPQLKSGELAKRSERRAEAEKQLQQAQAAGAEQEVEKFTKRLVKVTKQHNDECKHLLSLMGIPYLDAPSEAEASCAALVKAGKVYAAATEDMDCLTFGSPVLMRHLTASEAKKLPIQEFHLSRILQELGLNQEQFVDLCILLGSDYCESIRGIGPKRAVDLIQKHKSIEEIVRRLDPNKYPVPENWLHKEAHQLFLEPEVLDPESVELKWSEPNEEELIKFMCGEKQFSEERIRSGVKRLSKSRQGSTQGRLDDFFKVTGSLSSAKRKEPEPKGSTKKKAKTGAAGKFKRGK
Summary of the method: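 Human FEN1 (10 nM) preincubated 15 min at room temperature with compounds, then flap DNA substrate added at 50 nM final. Fluorescence read at 0 and 15 min; concentration-response fitted with four-parameter Hill equation.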

[18] = biological target: Tumor susceptibility gene 101 protein (Homo sapiens) (UniProt Q99816); test: qHTS Validation Assay for Iinhibitors of HIV-1 Budding by Blocking the Interaction of PTAP/TSG101 (AID 485342; calls by dose curve)
Sequence of Tumor susceptibility gene 101 protein (Homo sapiens) (Q99816 whole entry, looked up, the tested form may be a part): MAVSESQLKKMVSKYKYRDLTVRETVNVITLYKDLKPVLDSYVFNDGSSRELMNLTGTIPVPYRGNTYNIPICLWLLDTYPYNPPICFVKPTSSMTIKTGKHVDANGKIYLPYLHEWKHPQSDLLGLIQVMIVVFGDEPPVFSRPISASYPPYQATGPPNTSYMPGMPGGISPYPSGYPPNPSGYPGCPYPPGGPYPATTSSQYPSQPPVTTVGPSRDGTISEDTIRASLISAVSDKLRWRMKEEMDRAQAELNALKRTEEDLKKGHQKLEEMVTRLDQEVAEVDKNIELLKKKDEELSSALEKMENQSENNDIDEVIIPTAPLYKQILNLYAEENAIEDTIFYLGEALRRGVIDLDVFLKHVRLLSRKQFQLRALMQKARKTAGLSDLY
Summary of the method: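 Fluorescence polarization of 50 nM FITC-PTAP peptide bound to 10 uM Tsg101 binding domain was read after 20 min room-temperature incubation with compounds, in 10 mM HEPES pH 7.5, 0.15 M NaCl, 0.01% Tween 20.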

[19] = Quantitative high throughput screen for delayed death inhibitors of the malarial parasite plastid, 48 hour incubation (AID 488752); note: nearly all actives have a fitted effect of over 65% in size; note: potency is the fitted concentration of half-maximal effect
Summary of the method: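 Erythrocytes infected with P. falciparum carrying an integrated firefly luciferase reporter (2% hematocrit, 0.1% parasitemia final) were exposed to compounds in RPMI 1640/0.5% Albumax for 48 h at 37 C, 5% CO2. Growth inhibition was scored as reduced luminescence.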

Measured: Potency

CC[N+](CC)(CC)CC(=O)Nc1c(C)cccc1C
not listed: [15] | [16] | [17] | [18] | [19]
inactive: all other assays above

OC[C@H]1NC[C@@H](O)[C@@H]1O
not listed: [10] | [18] | [19]
inactive: all other assays above

N[C@@H](Cc1c[nH]c2ccccc12)C(=O)O
not listed: [8] | [9] | [10] | [16]
inactive: all other assays above

N[C@@H](Cc1ccc(O)c(I)c1)C(=O)O
not listed: [8] | [10] | [13]
inactive: all other assays above

O=C(O)C1=CCCNC1
not listed: [8] | [9] | [10] | [13]
inactive: all other assays above

CCn1c(=O)[nH]c2cc(Cl)c(Cl)cc21
not listed: [8] | [9] | [11] | [12] | [17]
inactive: all other assays above

CCCCCCCCCC[Si](C)(C)CCC(=O)NC(Cc1ccc(C)cc1)c1ccccc1 (stereo not given)
not listed: [8] | [9] | [11] | [17]
inactive: all other assays above

O=C(O)c1ccccc1Nc1ccccc1
not listed: [6] | [9] | [10] | [13]
inactive: all other assays above

O=C(c1ccc2c(c1)OCCO2)N1CCCCC1
not listed: [8] | [9] | [13] | [18]
inactive: all other assays above

C#CCn1c(=O)c2c(ncn2C)n(C)c1=O
not listed: [7] | [8] | [10] | [16] | [17]
inactive: all other assays above

CCCCC[C@H](CC(=O)NO)C(=O)N[C@H](C(=O)N1CCC[C@H]1CO)C(C)C
active: [10] 1170 nM | [19] 2940 nM
not listed: [7] | [8] | [18]
inactive: all other assays above

N#Cc1cc2nc(O)c(O)nc2cc1[N+](=O)[O-]
not listed: [7] | [9] | [12] | [13] | [19]
inactive: all other assays above

CN1CCC2(CCN3CCc4c(oc5ccccc45)C3C2)N(C)C1=O (stereo not given)
not listed: [7] | [16] | [17]
inactive: all other assays above
